Reference: PubChem BioAssay (NCI)
This is part of a sample that, as a whole, favours compounds with a hit. Of some 79,000 tested, about 15% had one in any assay. A number with no mark means an inactive call. The source made the active and inactive calls. Cut-off read from the data, not from the text of the source: active = growth inhibition above about 70%; inactive = the rest.

Columns and labels:
[1] = NCI Yeast Anticancer Drug Screen. Data for the rad52 strain (AID 147);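 note: 0% = growth of vehicle-treated control cultures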; conditions: S. cerevisiae rad52 mutant growth inhibition, hits give high values
Outline: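 Inhibition of yeast growth, referenced to vehicle controls, was the measured output for a strain with defective DNA damage repair.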

[2] = NCI Yeast Anticancer Drug Screen. Data for the wt1 strain (AID 149);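 note: 0% = growth of vehicle-treated wt1 cultures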; conditions: S. cerevisiae wt1 strain (SPY 50644) growth inhibition, hits give high values
Outline: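 Vehicle-normalised growth inhibition; strain wt1; compound exposure.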

[3] = NCI Yeast Anticancer Drug Screen. Data for the rad50EPP+ strain (AID 151);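 note: 0% = growth of vehicle-treated control cultures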; conditions: S. cerevisiae rad50 mutant strain, hits give high values
Outline: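 Genetically defined yeast (rad50EPP+, DNA damage repair alteration) is grown with compound, and inhibition of growth is expressed relative to vehicle-treated controls.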

[4] = NCI Yeast Anticancer Drug Screen. Data for the mgt1 strain (AID 153); conditions: S. cerevisiae mgt1 mutant growth inhibition, hits give high values
Outline: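 In the mgt1 strain, test compounds were added and growth inhibition was determined relative to vehicle-treated controls.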

[5] = NCI Yeast Anticancer Drug Screen. Data for the rad50 strain (AID 155);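 note: 0% = growth of vehicle-only cultures of the same strain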; conditions: S. cerevisiae rad50 strain growth inhibition, hits give high values
Outline: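 A DNA repair-deficient yeast mutant serves as the test organism; compound-induced growth inhibition is calculated against vehicle-treated cells.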

[6] = NCI Yeast Anticancer Drug Screen. Data for the mec2-1 strain (AID 157); conditions: S. cerevisiae mec2-1 strain, hits give high values
Outline: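 Each compound was tested on mec2-1 yeast, a strain altered in DNA damage repair or cell cycle control. Growth inhibition is reported relative to vehicle.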

[7] = NCI Yeast Anticancer Drug Screen. Data for the rad14 strain (AID 159);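 note: 0% = growth of vehicle-treated control cultures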; conditions: S. cerevisiae rad14 strain growth inhibition, hits give high values
Outline: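 Vehicle-treated cultures served as the baseline for growth inhibition of a DNA repair-mutant yeast strain exposed to each compound.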

[8] = NCI Yeast Anticancer Drug Screen. Data for the sgs1 mgt1 strain (AID 161);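 note: 0% = growth of cultures given vehicle only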; conditions: S. cerevisiae sgs1 mgt1 strain, hits give high values
Outline: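 Mutant yeast exposed to compound; growth scored against vehicle-only wells.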

[9] = NCI Yeast Anticancer Drug Screen. Data for the CLN2oe strain (AID 163);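 note: 0% = growth of vehicle-only control cultures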; conditions: S. cerevisiae CLN2oe strain, hits give high values
Outline: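 First, the altered yeast strain was treated with each compound; second, its growth was measured; finally, inhibition was derived by comparison with vehicle controls.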

[10] = NCI Yeast Anticancer Drug Screen. Data for the cln2 rad14 strain (AID 165);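 note: 0% = growth equal to vehicle treated cultures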; conditions: S. cerevisiae cln2 rad14 strain, hits give high values
Outline: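 Test compounds were added to cln2 rad14 yeast cultures; inhibition of growth was then determined by comparison with vehicle treatment.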

[11] = NCI Yeast Anticancer Drug Screen. Data for the bub3 strain (AID 167); conditions: S. cerevisiae bub3 mutant strain, hits give high values
Outline: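 Inhibition values come from growth of compound-treated mutant yeast normalised to vehicle-treated controls.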

[12] = NCI Yeast Anticancer Drug Screen. Data for the wt2 strain (AID 169);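 note: 0% = growth of vehicle-treated yeast cultures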; conditions: S. cerevisiae wt2 strain growth inhibition, hits give high values
Outline: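 The panel's yeast strains carry defined changes in DNA repair or cell cycle genes. Each strain is grown with compound, and growth loss is scored relative to vehicle.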

[13] = NCI Yeast Anticancer Drug Screen. Data for the mlh1 strain (AID 171);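 note: 0% = growth of vehicle-treated control cultures of the same strain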; conditions: S. cerevisiae mlh1 strain growth inhibition, hits give high values
Outline: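 Inhibition values reflect reduced yeast growth in the presence of compound, referenced to vehicle controls, using a strain chosen for its alteration in DNA repair or cell cycle control.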

[14] = NCI Yeast Anticancer Drug Screen. Data for the sgs1 strain (AID 173);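 note: 0% = growth of vehicle-only control cultures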; conditions: S. cerevisiae sgs1 mutant, hits give high values
Outline: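 Vehicle-treated cultures served as reference for growth inhibition of a yeast strain altered in DNA damage repair or cell cycle control after compound exposure.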

[15] = NCI Yeast Anticancer Drug Screen. Data for the mlh1 rad18 strain (AID 175); conditions: S. cerevisiae mlh1 rad18 strain growth inhibition, hits give high values
Outline: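 Inhibition values reflect reduced growth of mutant yeast versus vehicle-treated controls following compound exposure; the mutations affect DNA damage repair.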

[16] = NCI Yeast Anticancer Drug Screen. Data for the rad18 strain (AID 177); conditions: S. cerevisiae rad18 mutant growth inhibition, hits give high values
Outline: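 Steps: expose repair-mutant yeast to compound; measure growth; express as inhibition relative to vehicle control.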

[17] = at 5.0 µM (retest, dose inferred, filed as 0.5)
[18] = at 50.0 µM (retest, dose inferred, filed as 5.0)

c1ccc2c(c1)-c1nc3ccccc3cc1C2N1CCOCC1 (stereo not drawn)
growth inhibition ([1]; at 1.2 µM): -2% | growth inhibition ([1]; at 3.7 µM): 1% | growth inhibition ([1]; at 11.0 µM): 4% | growth inhibition ([1]; at 33.0 µM): 8% | growth inhibition ([1]; at 100.0 µM): 16% | growth inhibition ([2]; at 1.2 µM): 1% | growth inhibition ([2]; at 3.7 µM): 2% | growth inhibition ([2]; at 11.0 µM): 4% | growth inhibition ([2]; at 33.0 µM): 2% | growth inhibition ([2]; at 100.0 µM): 5% | growth inhibition ([3]; at 1.2 µM): 6% | growth inhibition ([3]; at 3.7 µM): 25% | growth inhibition ([3]; at 11.0 µM): 51% | growth inhibition ([3]; at 33.0 µM): 68% | growth inhibition ([3]; at 100.0 µM): 77% (active) | growth inhibition ([4]; at 1.2 µM): 0% | growth inhibition ([4]; at 3.7 µM): -1% | growth inhibition ([4]; at 11.0 µM): -1% | growth inhibition ([4]; at 33.0 µM): 3% | growth inhibition ([4]; at 100.0 µM): 17% | growth inhibition ([5]; at 1.2 µM): 0% | growth inhibition ([5]; at 3.7 µM): -1% | growth inhibition [5, 17]: -6% | growth inhibition ([5]; at 11.0 µM): 10% | growth inhibition ([5]; at 33.0 µM): 9% | growth inhibition [5, 18]: 55% | growth inhibition ([5]; at 50.0 µM): 72.7% (active) | growth inhibition ([5]; at 100.0 µM): 17% | growth inhibition ([6]; at 1.2 µM): 1% | growth inhibition ([6]; at 3.7 µM): 1% | growth inhibition [6, 17]: 4% | growth inhibition ([6]; at 11.0 µM): 2% | growth inhibition ([6]; at 33.0 µM): 5% | growth inhibition [6, 18]: 8% | growth inhibition ([6]; at 50.0 µM): 13.2% | growth inhibition ([6]; at 100.0 µM): 17% | growth inhibition ([7]; at 1.2 µM): 0% | growth inhibition ([7]; at 3.7 µM): 0% | growth inhibition ([7]; at 11.0 µM): -1% | growth inhibition ([7]; at 33.0 µM): -4% | growth inhibition ([7]; at 100.0 µM): 21% | growth inhibition [8, 17]: -13% | growth inhibition [8, 18]: 65% | growth inhibition ([8]; at 50.0 µM): 70.5% (active) | growth inhibition ([9]; at 1.2 µM): -6% | growth inhibition ([9]; at 3.7 µM): -2% | growth inhibition ([9]; at 11.0 µM): -10% | growth inhibition ([9]; at 33.0 µM): -8% | growth inhibition ([9]; at 100.0 µM): -3% | growth inhibition [10, 17]: -32% | growth inhibition [10, 18]: 13% | growth inhibition ([10]; at 50.0 µM): 3.95% | growth inhibition ([11]; at 1.2 µM): 3% | growth inhibition ([11]; at 3.7 µM): 6% | growth inhibition [11, 17]: 7% | growth inhibition ([11]; at 11.0 µM): -17% | growth inhibition ([11]; at 33.0 µM): 29% | growth inhibition [11, 18]: 34% | growth inhibition ([11]; at 50.0 µM): 49.2% | growth inhibition ([11]; at 100.0 µM): 27% | growth inhibition ([12]; at 1.2 µM): -1% | growth inhibition ([12]; at 3.7 µM): 1% | growth inhibition ([12]; at 11.0 µM): 2% | growth inhibition ([12]; at 33.0 µM): 7% | growth inhibition ([12]; at 100.0 µM): 26% | growth inhibition ([13]; at 1.2 µM): 3% | growth inhibition ([13]; at 3.7 µM): 3% | growth inhibition ([13]; at 11.0 µM): 3% | growth inhibition ([13]; at 33.0 µM): -10% | growth inhibition ([13]; at 100.0 µM): 28% | growth inhibition ([14]; at 1.2 µM): 2% | growth inhibition ([14]; at 3.7 µM): 4% | growth inhibition ([14]; at 11.0 µM): 8% | growth inhibition ([14]; at 33.0 µM): 18% | growth inhibition ([14]; at 100.0 µM): 38% | growth inhibition [15, 17]: -1% | growth inhibition [15, 18]: 47% | growth inhibition ([15]; at 50.0 µM): 61.1% | growth inhibition ([16]; at 1.2 µM): 7% | growth inhibition ([16]; at 3.7 µM): 5% | growth inhibition ([16]; at 11.0 µM): 12% | growth inhibition ([16]; at 33.0 µM): 11% | growth inhibition ([16]; at 100.0 µM): 6%
